Common to all, as to assay type: functional
Test [1] concerns the target Solute carrier family 2, facilitated glucose transporter member 1 (Homo sapiens) (UniProt P11166). Description: ST_JUDE_LEISH: Cytotoxicity at 2uM final concentration against transgenic Leishmania Mexicana promastigotes LmGLUT1 that are glucose transport deficient and complemented with the human glucose transporter GLUT1. Activity is measured by DNA content using SYBR green in vitro.

Test [2] deals with Hexose transporter 1 (Plasmodium falciparum) (UniProt O97467). Description: ST_JUDE_LEISH: Cytotoxicity at 2uM final concentration against transgenic Leishmania Mexicana promastigotes LmPfHT that are glucose transport deficient and complemented with the Plasmodium falciparum hexose transporter. Activity is measured by DNA content using SYBR green in vitro.
The target in test [3] is Glucose transporter (Leishmania mexicana) (UniProt O61059). Description: ST_JUDE_LEISH: Cytotoxicity at 2uM final concentration against transgenic Leishmania Mexicana promastigotes LmGT2 that are glucose transport deficient and complemented with the L. Mexicana glucose transporter 2. Activity is measured by DNA content using SYBR green in vitro.

Sequence of Solute carrier family 2, facilitated glucose transporter member 1 (Homo sapiens) (P11166 whole entry): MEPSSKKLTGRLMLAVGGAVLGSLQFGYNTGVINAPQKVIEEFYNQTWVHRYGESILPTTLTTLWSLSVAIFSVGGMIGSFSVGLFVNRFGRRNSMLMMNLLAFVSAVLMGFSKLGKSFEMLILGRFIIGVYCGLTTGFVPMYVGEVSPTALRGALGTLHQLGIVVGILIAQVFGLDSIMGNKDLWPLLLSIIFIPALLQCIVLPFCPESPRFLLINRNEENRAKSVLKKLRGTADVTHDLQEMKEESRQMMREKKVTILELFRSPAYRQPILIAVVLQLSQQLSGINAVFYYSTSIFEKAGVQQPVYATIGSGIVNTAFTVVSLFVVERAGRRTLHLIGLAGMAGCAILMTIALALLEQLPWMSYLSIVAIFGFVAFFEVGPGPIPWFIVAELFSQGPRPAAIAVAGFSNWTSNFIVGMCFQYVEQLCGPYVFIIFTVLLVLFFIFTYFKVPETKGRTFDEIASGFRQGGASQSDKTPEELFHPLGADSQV

As for `N=C(N)NN=Cc1cc2ccccc2c2ccccc12`, the inhibition (as a rule, the drop in the measured response relative to a control, in per cent) in test [1] stood at 8.49%; in test [2] it was 9.7%; in test [3], 4.16%.

As for `O=C(NCCCCN1CCC(c2cccc3ccccc23)CC1)c1ccc(-c2ccc(C(F)(F)F)cn2)cc1`, the inhibition in test [1] came to 2.62%; in test [2], 3.84%; in test [3] it was 1.69%.

As to `O=C(/C=C/c1ccc(Cl)c(Cl)c1)NCCCCCN1CCCN(C(=O)Nc2ccc(Br)cc2)CC1`, the inhibition was found to be 10.6% in test [1], 10.3% in test [2] and 10.2% in test [3].

`Cc1cccc2nc(-c3ccc(-c4cccc(NC(=O)Nc5ccsc5)c4)cc3)[nH]c12`: the inhibition was 1.48% in test [1], 0.08% in test [2] and -1.47% in test [3].

Turning to `COc1ccccc1CCNc1nc(C)cc(N[C@@H](Cc2ccccc2)C(=O)NCc2cccs2)n1`, the inhibition in test [1] came to 2.42%; in test [2], 2.49%; in test [3] it was 0.42%.

For the compound `CN1CCC(NCc2ccc(-c3ccc(Cl)cc3)cc2)CC1`, the inhibition was 5.65% in test [1], 8.78% in test [2] and 4.44% in test [3].

As to `Cn1c(=N)n(CC(=O)OCc2ccc(OCc3ccccc3)cc2)c2ccccc21`, the results for the inhibition in test [1], in test [2] and in test [3] were 2.99%, 2.29% and 1.49%, respectively.

As to `Nc1ncnc2nc(-c3ccc(F)cc3)cc(-c3ccc(NC(=O)c4ccccc4)cc3)c12`, the inhibition in test [1] was 4.74%; in test [2], 2.67%; in test [3], 2.02%.

Take `O=C(CCC1CCCC1)N(Cc1ccc(-c2ccc(CNCCc3ccccn3)cc2)cc1)CC1CCCCN1` (stereo unspecified): the inhibition in test [1] came out at 15.2%; in test [2] it was 4.22%; in test [3] it was 1.88%.

Turning to `O=S(=O)(NCCN1CCCC1)c1ccc(-c2ccccc2CNC2Cc3ccccc3C2)cc1`, the inhibition in test [1] was 66.1%; in test [2] it was 67.7%; in test [3] it was 50.5%.

Take `Cc1ccc(C)c(Cn2c(N3CCC(C(=O)NCc4cccs4)CC3)nc3ccccc32)c1`: the inhibition in test [1] is 3.18%; in test [2], 4.2%; in test [3], -0.43%.

Turning to `Cc1cccc2nc(-c3ccc(-c4ccc(NC(=O)Nc5ccc(Cl)cc5)cc4)cc3)[nH]c12`, the inhibition in test [1] was -1.7%; in test [2], 1.17%; in test [3], -1.04%.

On to `Fc1ccc2c(NN=Cc3ccccc3)ccnc2c1`, for which the values for the inhibition in test [1], in test [2] and in test [3] were 2.29%, 1.07% and -1.55%, respectively.

Consider `O=C(Nc1cccc(OC2CCN(Cc3ccsc3)CC2)c1)c1ccc(C(F)(F)F)cc1`, for which the inhibition in test [1] is 0.75%; in test [2], -0.04%; in test [3], -1.05%.

With `COc1ccc(-c2cccc(NC(=O)c3cccc(Cl)c3)c2)cc1CN(C)CCN(C)C`, the inhibition in test [1] is 1.29%; in test [2] it was 0.75%; in test [3], -1.29%.

On to `O=C(Nc1cccc(-c2cccc(CN3CCCC3)c2)c1)c1cccc(Cl)c1`, for which the inhibition in test [1] amounted to 2.72%; in test [2], 2.72%; in test [3], 4.9%.

For `Cc1cc2c(cc1C(F)(F)F)N(C(=O)Nc1ccc(C(=O)NCCN3CCCC3)cc1)CC2`, the inhibition in test [1] is 1.29%; in test [2], 1.86%; in test [3], -0.08%.

Consider `Cn1cncc1-c1ccc2ncnc(Nc3ccc4c(cnn4Cc4ccccc4)c3)c2c1`, for which the results for the inhibition in test [1], in test [2] and in test [3] were 1.39%, 2.21% and 1.22%, respectively.

On to `COc1cc(Br)c(S(=O)(=O)n2cc(CN3CCC(N)CC3)c3cc(Cl)ccc32)cc1OC`, for which the inhibition in test [1] is 1.4%; in test [2], 2.11%; in test [3], 0.57%.

On to `CCOc1ccccc1CNc1nccc(NCCc2cn(C)c3ccccc23)n1`, for which the inhibition is 7.77% in test [1], 3.5% in test [2] and 2.49% in test [3].

As to `O=c1cc(NCCCNCc2cc(F)cc(C(F)(F)F)c2)[nH]c2ccccc12`, the inhibition was -0.27% in test [1], -0.14% in test [2] and 4.38% in test [3].

Consider `CCOc1cc(C(=O)NCCN(CC)c2cccc(C)c2)ccc1-c1nc2cc(Cl)ccc2[nH]1`, for which the inhibition in test [1] was 3.14%; in test [2] it was 1.88%; in test [3], 1.84%.

`COC(=O)c1ccc(OCC(C)NCC(O)c2cccc(C(F)(F)F)c2)cc1` (stereo unspecified): the figures for the inhibition in test [1], in test [2] and in test [3] were 10.7%, 8.32% and 8.64%, respectively.

Regarding `COc1cc(F)c2ncc(Cl)c(CCN3CCC(NCc4cc5c(cn4)OCCO5)CC3)c2c1`, the inhibition in test [1] turned out to be 28.4%; in test [2] it was 41.5%; in test [3], 55.4%.

With `c1ccc(C2CCC(N3CCC(N4CCN(c5ccccc5)CC4)CC3)CC2)cc1` (stereo unspecified), the inhibition in test [1] came out at 5.35%; in test [2], 7.92%; in test [3], 8.3%.

`Cc1cc(O)c(-c2ccc(Sc3ccc(Cl)cc3)cc2)c(C)n1`: the inhibition in test [1] was -0.64%; in test [2] it was 3.32%; in test [3] it was -4.88%.

Take `Cc1cccc2nc(-c3ccc(-c4ccc(CNCc5cccc(N)c5)cc4)cc3)[nH]c12`: the inhibition in test [1] worked out at 24.1%; in test [2], 30.9%; in test [3] it was 14.9%.

Regarding `CC1CCN(C(=O)[C@H](Cc2c[nH]c3ccccc23)NS(=O)(=O)c2ccc(Cl)cc2)CC1`, the values for the inhibition in test [1], in test [2] and in test [3] were 1.32%, 2.42% and 13.7%, respectively.

`COc1cc(Cc2cnc(N)nc2N)cc(OCCCCC2NC(=O)NC2=O)c1OC` (stereo unspecified): the figures for the inhibition in test [1], in test [2] and in test [3] were 14.8%, 14.5% and 11.6%, respectively.

On to `CCN1CCC(N(Cc2ccc(-c3ccc(C(F)(F)F)cc3)o2)C(=O)Cn2c(CCc3cccc(F)c3F)nc(=O)c3ccccc32)CC1`, for which the inhibition in test [1] was determined as 11.3%; in test [2], 10.6%; in test [3] it was 11.7%.

As for `COc1c(C2CCN(CCCCNC(=O)c3cc(-c4ccc(Cl)cc4)[nH]c3C)CC2)ccc2c1CCCC2`, the results for the inhibition in test [1], in test [2] and in test [3] were 3.66%, 4.04% and 4.31%, respectively.

Turning to `CN(C)CCCNCc1ccc(-c2ccc(F)c(Cl)c2)o1`, the inhibition in test [1] is -0.74%; in test [2], 0.82%; in test [3] it was -0.76%.

As to `COc1ccc2nccc([C@@H](O)CN3CCC(NC(=O)c4cc5c(F)cc(F)cc5[nH]4)CC3)c2c1`, the inhibition in test [1] is 18.1%; in test [2], 20.8%; in test [3] it was 8.41%.

Consider `COc1ccc2ncc(F)c(CCN3CCC(NCc4cc(OC)c5c(c4)OCCO5)CC3)c2n1`, for which the inhibition in test [1] is 7.06%; in test [2], 6.92%; in test [3], 1.31%.

Take `CCC[C@@H](C(=O)NCCc1cccc(OC)c1)N1C(=O)c2c(ccc(OC)c2OC)C1C(=O)Nc1c(C)cccc1C` (stereo partly specified): the inhibition amounted to 0.5% in test [1], 0% in test [2] and 0.1% in test [3].

Turning to `O=C(Nc1cccc(CN2CCCN(Cc3ccc(O)cc3)CC2)c1)c1ccc2ccccc2n1`, the inhibition was 2.74% in test [1], 2.83% in test [2] and -3.88% in test [3].

As to `CC1CCC(C[C@@H](C(=O)N[C@@H](CCC(=O)N2CCCCC2)C(=O)Nc2nccs2)[C@H](C(C)C)N(O)C=O)CC1` (stereo partly specified), the inhibition in test [1] was 3.85%; in test [2] it was 4.16%; in test [3], 3.44%.

The values are drawn from ChEMBL document CHEMBL3433997, “St. Jude Leishmania screening dataset” (2016).
